Screening data as filed in PubChem BioAssay.
Only some compounds are listed: those with a hit (about 15% of all), similar ones and a draw of the others.
VP16 counter – VP16 counterscreen qHTS for inhibitors of ROR gamma transcriptional activity; Drosophila S2 Gal4-VP16 UAS-luciferase, luminescence, 20 h; Potency, µM (titrated, usually from 53.6 µM), inactives show at the highest dose activity, negative = inhibition, hits mostly inhibitors; 310,000 tested, 3.5% active; AID 2546, 2010;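 further: Gal4-VP16 expression switched on by copper sulfate through the metallothionein promoter; nearly all actives have a fitted effect of over 50% in size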
12-LOX inh – Primary qHTS assay for inhibitors of human arachidonate 12S-lipoxygenase (ALOX12): Round 2. Polyunsaturated fatty acid lipoxygenase ALOX12 (Homo sapiens), P18054. purified 12hLO, xylenol orange hydroperoxide absorbance. Potency, µM (doses to about 108 µM), without a hit: at the highest dose activity change, negative = inhibition, hits mostly inhibitors. 580,000 tested, 1.1% active. AID 1671190, 2021
Target sequence (P18054 whole entry, looked up): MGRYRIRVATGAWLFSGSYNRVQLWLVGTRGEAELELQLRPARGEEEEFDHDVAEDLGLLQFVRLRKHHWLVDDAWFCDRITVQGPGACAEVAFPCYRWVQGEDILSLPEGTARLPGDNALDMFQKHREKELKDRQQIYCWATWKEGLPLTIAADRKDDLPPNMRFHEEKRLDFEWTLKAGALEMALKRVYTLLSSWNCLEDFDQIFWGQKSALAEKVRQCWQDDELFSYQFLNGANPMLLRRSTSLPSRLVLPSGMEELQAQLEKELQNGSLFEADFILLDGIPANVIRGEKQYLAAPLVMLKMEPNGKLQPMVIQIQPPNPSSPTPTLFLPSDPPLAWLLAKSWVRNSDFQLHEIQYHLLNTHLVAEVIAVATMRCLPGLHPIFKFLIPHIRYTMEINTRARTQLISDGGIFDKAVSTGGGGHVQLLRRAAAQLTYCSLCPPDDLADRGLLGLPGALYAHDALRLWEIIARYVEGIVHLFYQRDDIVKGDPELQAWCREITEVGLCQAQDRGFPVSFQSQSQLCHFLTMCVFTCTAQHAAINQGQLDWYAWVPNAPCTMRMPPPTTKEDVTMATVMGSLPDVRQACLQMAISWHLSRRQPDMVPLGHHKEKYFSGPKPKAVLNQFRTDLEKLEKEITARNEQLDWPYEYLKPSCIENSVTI
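Purified human 12hLO at 150 nM in 25 mM Hepes, 0.01% Triton X-100, pH 7.0, preincubated 15 min at room temperature with compound. Reaction started with 40 uM arachidonic acid, 30 min at room temperature. Hydroperoxide measured by Fe-xylenol orange, 573/405 nm absorbance ratio.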
ELG1 DNA repair – qHTS screen for small molecules that inhibit ELG1-dependent DNA repair in human embryonic kidney (HEK293T) cells expressing luciferase-tagged ELG1; Potency, µM (highest dose often 46.1 µM), inactives show at the top dose activity change, negative = inhibition, actives largely listed as inhibitors; 330,000 tested, 2.3% active; HEK293T ELG1-luciferase reporter, luminescence, 16 h; DNA damage induced by 5-fluorouridine; further: nearly all actives have a fitted effect of over 55% in size
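Luminescence from the luciferase reporter, measured 30 min after ONE-Glo reagent at room temperature, was the read-out. Beforehand, 2,000 cells per well were exposed for 16 hr at 37 °C to 5-fluorouridine together with compound or vehicle.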
DT40 TDP1 CPT – qHTS for Inhibitors of human tyrosyl-DNA phosphodiesterase 1 (TDP1): qHTS in cells in presence of CPT. chicken DT40 Tdp1-/-;hTDP1 cells + 20 nM CPT, ATP luminescence, 48 h. Potency, µM (series often up to 46.2 µM), inactives show at the top dose activity change, negative = growth inhibition, hits mostly inhibitors. 420,000 tested, 12% active; further: nearly all actives have a fitted effect of over 55% in size
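Chicken DT40 Tdp1-/- cells complemented with human TDP1, 400 cells/well, exposed to compounds plus 20 nM camptothecin for at least 48 h at 37 C; viability read as ATP content by CellTiter-Glo luminescence.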
TDP1 cell noCPT – qHTS for Inhibitors of human tyrosyl-DNA phosphodiesterase 1 (TDP1): qHTS in cells in absence of CPT; 420,000 tested, 15% active; AID 686978, 2013; Potency, µM (titrated, usually from 46.2 µM), inactives show at the top dose activity change, negative = growth inhibition, hits mostly inhibitors; DT40 Tdp1-/- hTDP1 cells, no CPT, ATP luminescence, 48 h; further: nearly all actives have a fitted effect of over 55% in size
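Seeded 400 DT40-hTDP1 cells/well (vehicle DMSO, no 20 nM CPT); pinned compounds; ≥48 hr at 37 °C; CellTiter-Glo luminescence as viability measure.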
RORgamma inh – qHTS for inhibitors of ROR gamma transcriptional activity; 310,000 tested, 5.4% active; AID 2551, 2010; Potency, µM (top dose mostly 53.6 µM), inactives show at the top dose activity change, negative = inhibition, hits mostly inhibitors; Nuclear receptor ROR-gamma (Mus musculus), P51450; Drosophila S2 Gal4-RORgamma UAS-luciferase reporter, 20 h; further: nearly all actives have a fitted effect of over 60% in size
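Using a luciferase readout, inhibitors were identified by reduced reporter activity in Drosophila cells coexpressing a copper-inducible Gal4–ROR gamma fusion and UAS-driven Photinus luciferase, incubated 20 hr after 700 uM copper sulfate.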
* marks the source's active call; other numbers are inactive results; ? = inconclusive; . = no result given; ! = not active in a repeat; [ ] = remark or other dose. The call rests on the fitted dose curve; in most records, active means well fitted curve in the direction sought with a large enough effect; inconclusive means small, poorly fitted or top-dose-only effect, or another doubt; inactive means no such curve, though single readings can be large; an effect the other way counts as inactive or inconclusive. On the % scale 0 is the no-effect control and ±100 the full control effect; potency means the concentration at half of the fitted maximal effect.

SMILES	VP16 counter	12-LOX inh	ELG1 DNA repair	DT40 TDP1 CPT	TDP1 cell noCPT	RORgamma inh
COc1ccc2c(c1)C1(CCNC1)C(=O)N2 (stereo unspecified)	.	63%	.	.	.	.
O=C1NC(=O)C(=Cc2ccc(-c3ccccc3[N+](=O)[O-])o2)C(=O)N1	?	?	22%	7.3µM*	13µM*	-6%
COC[C@H]1OC(=O)c2coc3c2[C@@]1(C)C1=C(C3=O)[C@H]2CCC(=O)[C@@]2(C)C[C@H]1OC(C)=O	?	.	.	9.4µM*	?	?
C#CCN(C[C@@H]1[C@@H](OC(=O)Nc2c(C)noc2C)[C@@H](OC(=O)Nc2c(C)noc2C)Cn2c(=O)n(CCCCCC)c(=O)n21)S(=O)(=O)c1ccc(C)cc1	.	?	.	18µM*	21µM*	.
Cn1nccc1CN1CCC2(CC1)C(=O)Nc1ccccc12	.	3%[12.5 µM]	.	.	.	.
O=C1NCN(c2ccccc2)C12CCN(C(c1cccc3ccccc13)c1nnnn1Cc1ccccc1)CC2 (stereo unspecified)	.	-6%	.	18µM*	23µM*	.
Cc1c(Cl)ccc2sc(N3CCN(C(=O)CCS(=O)(=O)c4ccc(F)cc4)CC3)nc12	.	-19%	.	0.58µM*	0.46µM*	.
CCc1nnc2ccc(N3CCN(CC)CC3)nn12	.	10%	.	.	.	.
Cn1nc(-c2cccs2)cc1[C@H]1CN2CC[C@H]1C[C@@H]2CN	.	101%[176 µM]	.	.	.	.
CCOC(=O)c1ccc2c(c1)N(C)C(=O)c1ccccc1S2	-1%	.	-5%	?	?	-15%
COc1ccccc1-n1c(-c2ccc(C)cc2)nc2ccccc2c1=O	7%	0%	2%	?	12µM*	5%
O=C(C(=O)N1CCOCC1)c1cn(CCCOc2ccccc2)c2ccccc12	2%[10 µM]	-4%	11%	-23%	?	28%
COc1ccc(-c2c(C#N)c(N)nc3c2c(=O)nc2sccn23)cc1OC	.	-27%	.	.	.	.
CCN(CC)CCCOC(=O)C(OC(C)C)(c1ccccc1)c1ccccc1	-12%	?	-14%	23µM*	18µM*	?
Nc1ccc(N=Nc2ccc(-c3ccc(N=Nc4c(S(=O)(=O)O)cc5cc(S(=O)(=O)O)c(N=Nc6ccccc6)c(O)c5c4N)cc3)cc2)c(N)c1	.	13%	.	.	.	.
O=C(COc1ccccc1)N1CCN(C/C=C/c2ccccc2)CC1	3%	2%	-22%	16µM*	21µM*	24%
C#CCOc1ccc(CCN)cc1	.	-19%	.	.	.	.
CCCNC(=O)COC(=O)c1cn(C)c2ccccc12	.	-12%	.	.	.	.
C[C@H]1O[C@@H](O[C@H]2[C@@H](O)C[C@H](O[C@H]3[C@@H](O)C[C@H](O[C@H]4CC[C@@]5(C)[C@H](CC[C@@H]6[C@@H]5CC[C@]5(C)[C@@H](C7=CC(=O)OC7)CC[C@]65O)C4)O[C@@H]3C)O[C@@H]2C)C[C@H](O)[C@@H]1O	-12%	.	0.15µM*	0.3µM*	0.3µM*	1.6µM*
CN1C(=O)C(=Cc2ccc(N3CCCCCC3)o2)C(=O)N(C)C1=S	-13%	-1%	?	?	23µM*	41%
C#C[C@H]1CN2CC[C@H]1C[C@@H]2CNS(=O)(=O)CCC	.	8%[176 µM]	.	.	.	.
CC(C)N1CCN(c2oc(C3CC3)nc2C#N)CC1	.	-32%	.	.	.	.
C#CCCN1CCN(C(=O)Cc2nn(C)c(=O)c3ccccc23)CC1	.	-12%	.	.	.	.
COC1=CC(=O)[C@]2(C=C1OC)OC[C@@H]1Oc3c(ccc4c3C=CC(C)(C)O4)C(=O)[C@@H]12	.	-12%	1.2µM*	0.29µM*	0.21µM*	.
CCCCc1cn(C[C@H]2C[C@@H]3CCN2C[C@@H]3C(=O)Nc2ccccc2)nn1	.	71%[176 µM]	.	.	.	.
SMILES	VP16 counter	12-LOX inh	ELG1 DNA repair	DT40 TDP1 CPT	TDP1 cell noCPT	RORgamma inh
Cc1ncc2c(n1)C[C@@H]1CC[C@H]2N1C(=O)c1ccccc1F	.	10%	.	.	.	.
CC(C)(C)c1cc(O)ccc1O	3.2µM*	?	.	1.7µM*	1.2µM*	3.5µM*!
C[C@H]1CCCC=CC2C[C@H](O)C[C@@H]2[C@H](O)C=CC(=O)O1 (stereo partly specified)	.	51%[57.4 µM]	.	0.028µM*	0.15µM*	.
CCOc1ccc(NC(=O)CSc2oc(-c3ccccc3)nc2S(=O)(=O)c2ccc(Cl)cc2)cc1	.	?	.	7.3µM*	21µM*	.
COc1ccc(-c2cc([C@H]3CN4CC[C@H]3C[C@@H]4CNC(=O)NC(C)C)nc(C)n2)cc1OC	.	32µM*	.	.	.	.
O[C@H]1[C@H](NC2CCOCC2)[C@@H](C2CCCCC2)C[C@H]1O	.	-3%[176 µM]	.	.	.	.
O=C(N[C@@H](COc1ccc2[nH]c(=O)[nH]c2c1)c1ccccc1)c1cccn(Cc2ccc(F)c(F)c2)c1=O	.	2%[57.4 µM]	.	.	.	.
Cc1ccc(N2C(=O)NC(=O)/C(=C/c3cnn(-c4ccc(C)cc4)c3)C2=O)cc1	9%	-24%	25%	16µM*	18µM*	30%
CCCCCSc1cc(O)c(C(CNC)C(C)C)cc1OC (stereo unspecified)	?	?	-6%	?	16µM*	?
CCN(CCCl)Cc1ccccc1Br	.	-14%	.	16µM*	?	.
O=C1NC(=S)NC(=O)C1=Cc1ccc(Br)s1	6.3µM*	16µM*	4%	10µM*	9.2µM*	20µM*
CC(C)Oc1ccc(CNC(=O)C2CCCN(S(=O)(=O)c3ccc4c(ccn4C)c3)C2)cc1 (stereo unspecified)	.	-20%	.	21µM*	21µM*	.
CC(=O)OC1CC(OC2C(O)CC(OC3C(O)CC(OC4CCC5(C)C(CCC6C5CCC5(C)C(C7=CC(=O)OC7)C(O)CC65O)C4)OC3C)OC2C)OC(C)C1OC1OC(CO)C(O)C(O)C1O (stereo unspecified)	.	14%	.	1.5µM*	1.8µM*	.
CC(C)CNP(=S)(c1ccccc1)C(C)(C)C (stereo unspecified)	?	-10%	-19%	?	2%	7.9µM*
CCCCN1C(=O)/C(=C\c2ccco2)C(=O)N(CCc2ccccc2)C1=O	-4%	?	8%	?	-20%	21%
COc1ccc(-c2nc(CSCC(=O)N3CCN(c4ccc(F)cc4)CC3)c(C)o2)cc1	.	-1%	.	13µM*	8.2µM*	.
